Measurements: the supplement of paper PMC12669797
“And” between values parts separate entries of the source, which are not always exact repeats. Equal entries are not always repeated. Structures can show the parent of a compound that is named as a salt. ± gives the standard deviation of the averaged measurements.

The compounds below were run on TOV-21G (assay: cell viability relative to DMSO control (MTS) (fraction of DMSO control); higher = more viable cells / less growth inhibition). Details: 10 µM; 48 h.
Summary of the method: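 TOV-21G and ES2 clear cell carcinoma cells were plated in 96-well plates at 5000 cells per well, grown for 24 h, and then exposed to a 367-compound […] library at a final concentration of 10 µM, with vehicle alone in control wells. An MTS assay (CellTiter 96 AQueous One Solution) was read 48 h later according to the manufacturer's protocol. Viability is reported as a fraction of the vehicle control.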
`O=C([O-])c1ccccc1O.[Na+]` [Sodium salicylate] gave a cell viability of 1.27. Compound `O=S(=O)(c1cccc2cnccc12)N1CCCNCC1` has a cell viability of 1.04. For `CC(C)c1cc(/C=C(\C#N)C(=O)NCCCc2ccccc2)cc(C(C)C)c1O`, the cell viability was 0.938 ± 0.063. In the case of `CN(C)CCCCC(=O)Nc1ccc(NC(=S)NC(=O)c2ccc(C(C)(C)C)cc2)cc1` [Tenovin-6], the cell viability is reported as 0.274. In the case of `CCNCCCNCCCCNCCCNCC` [N1,N12-Diethylspermine (BESpm)], the cell viability is reported as 0.731. Work on `CCOC(=O)C1=C(N)Oc2ccc(Br)cc2C1C(C#N)C(=O)OCC` (stereo not drawn) yielded a cell viability of 0.998. Compound `C[C@@H]1C[C@H]2O[C@@H]2/C=C\C=C\C(=O)Cc2c(Cl)c(O)cc(O)c2C(=O)O1` [Radicicol] has a cell viability of 0.37. For `c1cc(CN2CCCNCCNCCCNCC2)ccc1CN1CCCNCCNCCCNCC1` [AMD3100 octahydrochloride], the cell viability was 1.38. For `O=Nc1c(-c2c(O)[nH]c3cc(Br)ccc23)[nH]c2ccccc12` [GSK-3 inhibitor IX], the cell viability was 0.36. `O=c1cc(N2CCOCC2)oc2c(-c3ccccc3)cccc12` was tested, and the cell viability was 0.52 and 0.519. Work on `COc1cccc2c1C(=O)c1c(O)c3c(c(O)c1C2=O)C[C@@](O)(C(=O)CO)C[C@@H]3O[C@H]1C[C@H](N)[C@H](O)[C@H](C)O1` [Doxorubicin, HCl] yielded a cell viability of 0.403. In the case of `C[n+]1ccc(-c2c3nc(c(-c4cc[n+](C)cc4)c4ccc([nH]4)c(-c4cc[n+](C)cc4)c4ccc([nH]4)c(-c4cc[n+](C)cc4)c4nc2C=C4)C=C3)cc1`, the cell viability is reported as 0.79. Work on `Nc1[nH]nc2nnc(-c3c(-c4ccccc4)nn4ccccc34)cc12` [ERK inhibitor II] yielded a cell viability of 0.734.
